M1 antag: blocks human M1 muscarinic receptor; AID 588852; inhibition, % at 3 µM; P11229; CHO-K1 hM1, Fluo-8 calcium fluorescence, ACh EC80 antagonist; actives 1.3% (n = 360,000);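 active means percent inhibition above its own plate's cutoff, namely the mean of that plate's compound wells plus 3 SD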;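 further: peak over basal fluorescence ratio during 140 s after agonist addition; 0% = ACh EC80 plus DMSO and 100% = DMSO alone without agonist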
Target sequence (P11229 whole entry, looked up): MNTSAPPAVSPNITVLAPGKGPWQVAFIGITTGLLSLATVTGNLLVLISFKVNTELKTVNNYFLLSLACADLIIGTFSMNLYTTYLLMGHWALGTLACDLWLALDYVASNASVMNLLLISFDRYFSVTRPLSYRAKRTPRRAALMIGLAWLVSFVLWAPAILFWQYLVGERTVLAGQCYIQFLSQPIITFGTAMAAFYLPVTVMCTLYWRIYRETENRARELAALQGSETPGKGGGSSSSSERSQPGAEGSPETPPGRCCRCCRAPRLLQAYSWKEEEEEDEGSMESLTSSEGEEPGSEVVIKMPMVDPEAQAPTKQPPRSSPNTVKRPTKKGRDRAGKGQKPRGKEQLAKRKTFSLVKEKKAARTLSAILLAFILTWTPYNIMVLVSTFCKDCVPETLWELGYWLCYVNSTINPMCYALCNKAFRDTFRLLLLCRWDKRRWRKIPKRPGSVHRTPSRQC
CHRM1 PAM: potentiates human M1 receptor response to acetylcholine. AID 588819. actives 0.088% (n = 360,000). activation, % at 3 µM. CHO-K1 hM1, Fluo-8 calcium fluorescence, ACh EC20; 0% = ACh EC20, 100% = maximal ACh. P11229; in the data active means activation above about 19%, passing the limit was not always enough
CHO-K1 Ca antag: counter-screen for M1 antagonists: effect in parental CHO-K1 cells; ATP-induced calcium, Fluo-8 fluorescence; inhibition, % at 3 µM; actives 0.6% (n = 360,000);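 active means inhibition above a per-plate cutoff, the plate's mean sample inhibition plus 3 SD, cut at about 24% in these data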;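 further: 0% = DMSO plus EC80 ATP and 100% = DMSO alone without ATP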
M1 ag: activates human CHRM1 receptor; P11229; CHO-K1 hM1, Fluo-8 calcium fluorescence, agonist mode; 0% DMSO, 100% acetylcholine EC100; activation, % at 3 µM; actives 0.33% (n = 360,000); AID 588814;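 active means activation above the run's mean compound activation plus 3 SD, cut at about 16% in these data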;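 further: peak over basal fluorescence ratio within a 140 s kinetic read after compound addition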
CHO-K1 Ca ag: nonselective activator or artifact in parental CHO-K1 cells; Fluo-8 calcium fluorescence; scaled to maximal ATP response, vehicle zero; activation, % at 3 µM; actives 0.48% (n = 360,000); AID 602248; in the data active means activation above about 15%;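 further: untransfected CHO-K1 host cells lacking M1 receptor as counterscreen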
CHO-K1 Ca PAM: M1 PAM counterscreen hit in parental CHO-K1 cells. activation, % at 3 µM. ATP EC20, Fluo-8 calcium fluorescence; 0% at ATP EC20, 100% at ATP max. actives 0.02% (n = 360,000);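 active means activation above the run cutoff, the mean activation of all test compounds plus 3 SD, cut at about 40% in these data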;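 further: peak over basal fluorescence ratio in a 140 s read after ATP addition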
Starred values were filed as active, the others as inactive; / = no result given. Most compounds without a hit are left out; they make up all but 2.4% or so of the library.

SMILES	M1 antag	CHRM1 PAM	CHO-K1 Ca antag	M1 ag	CHO-K1 Ca ag	CHO-K1 Ca PAM
CCOC(=O)c1ccc(N=C2C(=S)N(c3ccc(C(=O)OCC)cc3)C(=N)N2/N=C/c2ccccc2)cc1	99*	-21	4	-5	1	11
CCOc1cc(S(=O)(=O)NC2CCCCC2)ccc1F	4	0	7	-5	24*	10
CCOC(=O)c1ccc2c(c1)n(CC)c(/C=C/N(C)c1ccccc1)[n+]2CC	19	-13	-10	-9	1	11
CCOC(=O)c1c(NC(=O)CN2C(=O)NC(C)(c3ccc(OC(F)F)cc3)C2=O)sc(C)c1C (stereo not given)	14	13	6	18*	9	30
Cc1oc(-c2ccccc2F)nc1CS(=O)(=O)CC(=O)NC1CCCC1	33*	-14	10	-1	7	-7
O=C(c1ccc(F)cc1)N1CCN(c2cc(N3CCCCC3)c(F)cc2[N+](=O)[O-])CC1	12	-8	0	-1	2	-10
O=C(O)c1cccc([N+](=O)[O-])c1C(=O)Nc1ccc2ccccc2c1	-21	21	-5	-1	0	-2
O=C(NCCN1CCN(S(=O)(=O)c2ccc(F)cc2)CC1)C(=O)NCc1ccccc1	-2	2	24*	-4	3	0
CC(C)CC(NC(=O)CNC(=O)C1O[C@@H]2OC(C)(C)O[C@@H]2[C@H]2OC(C)(C)O[C@@H]12)C(=O)O (stereo not given in full)	-2	-2	-3	-4	1	8
CCOC(=O)c1ccc(N2CC(O)=C(c3nc4ccccc4c(=O)[nH]3)C2=N)cc1	3	-2	24*	-3	1	-7
CCN(CC)CCC#CC(O)(c1ccccc1)c1ccccc1	99*	-27	-8	-11	7	23
CN(C)CCCN(C(=O)c1cccs1)c1nc(-c2ccccc2)cs1	41*	-12	-11	19*	2	12
CCOc1ccc(CN(C)CC(=O)Nc2ccc(N3CCOCC3)cc2)cc1OC	-1	8	1	-8	16*	17
OC[C@H]1O[C@@H](c2nc(-c3ccc4[nH]ccc4c3)no2)[C@H](O)[C@@H](O)[C@H]1O	-22	13	-1	-1	0	17
CSCCC(NC(=O)c1ccccc1Cl)C(=O)NCC1COc2ccccc2O1 (stereo not given)	31*	-13	16	-2	0	-31
CC(C)(C)CN1CCC(Oc2cccc(C(=O)NCCCOc3cccnc3)c2)CC1	17	-3	24*	-5	0	-32
CN(Cc1nccn1C)C(=O)c1ccc2nc(Cc3ccccc3F)oc2c1	48*	-22	-12	-6	1	6
C(=C\c1ccccc1)/CN1CCN(Cc2nc(Cc3ccccc3)no2)CC1	43*	-31	6	-12	0	16
CC1(C(=O)OCC(=O)NCc2ccc(Cl)cc2)CC1(Cl)Cl (stereo not given)	-15	5	-10	-2	0	16
Brc1cc2c(cc1Br)OCCOCCOCCOCCO2	-9	2	0	-7	1	9
Cc1nc2nc(SCC(=O)NCCCN3CCCC(C)C3)nn2c(C)c1Cc1ccccc1Cl (stereo not given)	63*	-24	-8	1	1	23
O=C(COC(=O)c1ccc(NS(=O)(=O)c2ccc3c(c2)OCCO3)cc1)NC1CCS(=O)(=O)C1 (stereo not given)	-6	3	25*	-9	-1	-12
CCN(CC)CCNC(=O)c1ccc(NC(=O)Cc2ccccc2F)cc1	4	-9	3	-15	0	4
CCCCn1c(N)c(N(Cc2ccccc2OC)C(=O)CN2C(=O)NC3(CCCC3)C2=O)c(=O)[nH]c1=O	-7	3	2	-2	0	-4
C#Cc1ccc(CN2CCC(Oc3ccc(C(=O)NCc4ccccn4)cc3)CC2)cc1	78*	-24	12	-6	2	-2
COc1ccc(NC(=O)N2CCC(C(=O)c3ccc(F)cc3)CC2)cc1	-4	2	0	-1	0	15
Cc1ccc2nc(SCc3nc4ccccc4c(=O)[nH]3)[nH]c2c1	-8	4	29*	-6	1	-16
Clc1ccc(CCNc2ncnc3nc[nH]c23)cc1	30*	-21	30*	6	13	-3
NC(=O)CC[C@H](NC(=O)c1ccc(F)cc1)C(=O)OCC(=O)NCc1ccc(F)cc1	-1	5	-6	-4	1	10
